Assay results reported in PubChem BioAssay.
Calls of active or inactive are those of the source.

Key:
[1] = tested on: Plasmodium falciparum Sir2 (PF13_0152, Sir2A); assay: Plasmodium falciparum Sir2A binding compounds – biochemical, small-molecule microarray, 635 nm fluorescence, primary screen (AID 1098); conditions: fluorescence 635 nm, higher = more signal;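 also: score merges spot fluorescence intensity with its signal-to-noise ratio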
[2] = probe aDKK1 binding to arrayed compounds – biochemical, biotinylated probe, 635/667 nm fluorescence, primary screen (AID 1099); conditions: small-molecule microarray, higher = more signal;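 also: score merges 667nm spot fluorescence with signal to noise across triplicate slides; reference of the scale not given here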
[3] = probe aCHRDL2 binding to arrayed compounds – biochemical, biotinylated probe, 635/667 nm fluorescence, primary screen (AID 1100); conditions: small-molecule microarray, higher = more signal
[4] = change in splice reporter luminescence, either direction, cell-based, HEK293, spliceosome inhibition project, primary screen (AID 1101); conditions: HEK293 splicing luciferase reporter, 24 h, higher = more signal, called active from +8 up or from −8 down;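 also: HEK293 cells carrying a splicing-competent luciferase reporter gene; test concentration not given here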
[5] = target: Fibroblast growth factor 10 (Homo sapiens) (UniProt O15520); assay: compounds binding fibroblast growth factor 10 – biochemical, small-molecule microarray, 635 nm fluorescence, primary screen (AID 1102); conditions: FGF10 binding, fluorescence 635 nm, higher = more signal
Fibroblast growth factor 10 (Homo sapiens), sequence (O15520 whole entry, looked up): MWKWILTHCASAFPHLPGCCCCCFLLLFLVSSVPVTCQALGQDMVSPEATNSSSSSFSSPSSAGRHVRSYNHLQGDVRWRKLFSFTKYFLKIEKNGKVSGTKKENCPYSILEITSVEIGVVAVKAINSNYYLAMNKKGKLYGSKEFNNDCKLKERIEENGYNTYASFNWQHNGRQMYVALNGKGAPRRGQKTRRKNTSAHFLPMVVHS

[6] = tested on: glycogen synthase kinase-3 (GSK3A per assay name; protocol says GSK3B); assay: compounds binding glycogen synthase kinase-3 – biochemical, small-molecule microarray, 635 nm fluorescence, GSK3A, primary screen (AID 1103); conditions: fluorescence 635 nm, higher = more signal; also: the record names both GSK3A and GSK3B
[7] = target: Epidermal growth factor receptor (Homo sapiens) (UniProt P00533); assay: compounds binding epidermal growth factor receptor – biochemical, small-molecule microarray, 635 nm fluorescence, primary screen (AID 1104); conditions: EGFR binding, higher = more signal;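 also: score merges 667 nm emission intensity with spot signal to noise over triplicate slides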
Epidermal growth factor receptor (Homo sapiens), sequence (P00533 whole entry, looked up): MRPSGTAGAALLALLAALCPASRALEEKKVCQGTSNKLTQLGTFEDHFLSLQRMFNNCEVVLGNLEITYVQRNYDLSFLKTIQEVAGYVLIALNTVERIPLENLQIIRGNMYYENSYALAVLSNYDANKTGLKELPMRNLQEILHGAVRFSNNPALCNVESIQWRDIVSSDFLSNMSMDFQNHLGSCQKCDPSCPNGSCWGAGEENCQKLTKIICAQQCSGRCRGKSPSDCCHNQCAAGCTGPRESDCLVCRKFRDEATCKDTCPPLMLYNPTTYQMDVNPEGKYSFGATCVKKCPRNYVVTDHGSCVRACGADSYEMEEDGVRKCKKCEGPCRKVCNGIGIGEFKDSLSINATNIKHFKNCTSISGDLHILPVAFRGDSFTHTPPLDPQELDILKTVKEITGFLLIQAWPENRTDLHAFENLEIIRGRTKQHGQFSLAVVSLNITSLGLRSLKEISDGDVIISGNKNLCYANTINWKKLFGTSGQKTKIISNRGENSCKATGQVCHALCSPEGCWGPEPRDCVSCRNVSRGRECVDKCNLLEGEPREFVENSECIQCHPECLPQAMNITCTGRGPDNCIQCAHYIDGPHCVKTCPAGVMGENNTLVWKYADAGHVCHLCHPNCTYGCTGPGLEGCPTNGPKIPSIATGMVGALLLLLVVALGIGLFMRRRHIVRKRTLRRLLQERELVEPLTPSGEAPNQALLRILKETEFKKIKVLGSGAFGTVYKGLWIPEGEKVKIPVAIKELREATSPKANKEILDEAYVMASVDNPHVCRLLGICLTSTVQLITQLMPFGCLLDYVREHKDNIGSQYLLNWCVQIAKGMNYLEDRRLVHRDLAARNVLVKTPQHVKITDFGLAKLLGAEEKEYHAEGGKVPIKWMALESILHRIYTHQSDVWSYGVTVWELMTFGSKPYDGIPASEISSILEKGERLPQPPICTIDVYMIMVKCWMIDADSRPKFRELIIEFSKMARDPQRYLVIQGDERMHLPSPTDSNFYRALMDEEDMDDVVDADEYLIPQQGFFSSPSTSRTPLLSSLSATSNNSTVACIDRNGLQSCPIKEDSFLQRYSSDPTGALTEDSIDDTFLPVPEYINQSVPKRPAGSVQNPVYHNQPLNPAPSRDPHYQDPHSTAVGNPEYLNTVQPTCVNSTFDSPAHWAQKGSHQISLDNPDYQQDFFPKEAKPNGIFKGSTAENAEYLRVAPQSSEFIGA

[8] = target: Follistatin-related protein 3 (Homo sapiens) (UniProt O95633); assay: compounds binding follistatin-related protein 3 – biochemical, small-molecule microarray, 635 nm fluorescence, primary screen (AID 1105); conditions: FSTL3 binding, higher = more signal;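 also: score merges emission near 667 nm and signal to noise per printed spot across three slides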
Follistatin-related protein 3 (Homo sapiens), sequence (O95633 whole entry, looked up): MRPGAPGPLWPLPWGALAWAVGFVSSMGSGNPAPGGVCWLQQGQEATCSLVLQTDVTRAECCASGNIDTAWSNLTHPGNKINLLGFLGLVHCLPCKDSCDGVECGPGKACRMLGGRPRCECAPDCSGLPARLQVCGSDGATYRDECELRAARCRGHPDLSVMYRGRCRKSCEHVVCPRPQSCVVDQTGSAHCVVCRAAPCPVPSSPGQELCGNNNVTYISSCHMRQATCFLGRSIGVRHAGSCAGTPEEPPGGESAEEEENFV

[9] = target: Dickkopf-related protein 1 (Homo sapiens) (UniProt O94907); assay: small molecules binding DKK1 protein – biochemical, small-molecule microarray, 635 nm fluorescence scan, primary screen (AID 1106); conditions: higher = more signal;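 also: score merges emission near 667 nm with signal to noise over three replicate slides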
Dickkopf-related protein 1 (Homo sapiens), sequence (O94907 whole entry, looked up): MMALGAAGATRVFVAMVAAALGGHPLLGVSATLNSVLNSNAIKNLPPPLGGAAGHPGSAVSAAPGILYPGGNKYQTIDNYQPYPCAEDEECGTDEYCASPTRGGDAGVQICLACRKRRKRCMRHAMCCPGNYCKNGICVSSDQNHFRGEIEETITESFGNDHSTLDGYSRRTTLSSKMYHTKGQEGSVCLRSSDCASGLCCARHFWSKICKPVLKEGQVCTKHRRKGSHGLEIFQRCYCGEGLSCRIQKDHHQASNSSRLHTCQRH

[10] = tested on: Inhibin beta A chain (activin A); assay: small molecules binding activin A – biochemical, small-molecule microarray, 635 nm fluorescence scan, primary screen (AID 1107); conditions: INHBA, higher = more signal;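 also: mouse activin A protein probed at 4.33 µg/mL on printed slides; score merges bound-protein fluorescence near 667 nm with spot signal-to-noise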

SMILES	composite z-score [1]	composite z-score [2]	composite z-score [3]	z-score [4]	composite z-score [5]	composite z-score [6]	composite z-score [7]	composite z-score [8]	composite z-score [9]	composite z-score [10]
CC(=CC1CCCCC1)[C@@H](NC(=O)c1ccc(C(F)(F)F)cc1)c1ccc(-c2ccccc2)cc1	-0.0411	0.41	0.848	-0.423 (inactive)	-0.394	-0.988	-0.365	0.138	-0.0349	1.03
COCCOC(=O)N1C(=O)[C@@]2(c3cc(C#CCC(C(=O)OC)C(=O)OC)ccc31)[C@H](C(=O)N1CCN(c3ncccn3)CC1)[C@H]1C(=O)O[C@H](c3ccccc3)[C@H](c3ccccc3)N1[C@@H]2c1ccc(OCCO)cc1	1.56	-0.0747	0.0277	-0.923 (inactive)	0.699	1.1	0.275	0.626	-0.0047	0.149
COCCOC(=O)N1C(=O)[C@@]2(c3cc(C#CCNC(N)=O)ccc31)[C@H](C(=O)N1CCc3cc(OC)c(OC)cc3C1)[C@H]1C(=O)O[C@H](c3ccccc3)[C@H](c3ccccc3)N1[C@@H]2c1ccc(OCCO)cc1	1.06	-0.0141	-0.053	-0.0304 (inactive)	1.28	-0.08	0.528	1.17	0.529	0.886
[N-]=[N+]=NCc1ccccc1[C@@H]1OC(c2ccc(OCCCO)cc2)=N[C@]1(Cc1ccccc1N=[N+]=[N-])C(=O)NCc1ccccc1	0.919	0.0108	0.316	-0.856 (inactive)	0.691	1.25	0.351	0.667	0.0688	1.28
O=C1O[C@@H](c2ccccc2)[C@@H](c2ccccc2)N2[C@@H](c3ccc(O)cc3)[C@]3(C(=O)Nc4ccc(C#CC5=CCCCC5)cc43)[C@@H](C(=O)O)[C@H]12	1.14	0.799	0.999	-1.05 (inactive)	0.277	0.653	0.035	0.545	0.0526	1.19
CC1CC/C=C\[C@H]2OC34C=CCN(Cc5ccccc5)C(=O)[C@H]3N(CCCCCO)C(=O)[C@@H]4C2C(=O)O1 (stereo not given in full)	-0.0545	-0.425	0.144	0.537 (inactive)	-0.423	-1.42	-0.713	-1.19	-0.892	-0.0407
CN(C)CCCNC(=O)[C@@]1(Cc2ccccc2I)c2ccccc2C(=O)N(Cc2ccccc2C(F)(F)F)[C@H]1c1ccc(CO)cc1	0.278	0.234	0.86	-1.55 (inactive)	-0.75	0.391	-1.62	-1.34	-1.33	0.094
CC(C)N1C(=O)[C@@]2(c3ccc([N+](=O)[O-])cc3)CC(=O)N(CC34CC5CC(CC(C5)C3)C4)[C@@H]2c2ccc(CO)cc21	-0.732	-0.0981	0.226	0.477 (inactive)	-0.51	-0.829	-1.81	-0.603	-0.734	0.0207
COCC(=C=CC[C@H](O)c1ccc(OCCO)cc1)C[C@H](O)c1cc(Cl)cc(Cl)c1O	0.654	-0.268	-0.0229	-2.51 (inactive)	1.55	0.26	0.0404	1.11	-0.043	0.598
CCC[C@@H]1C=C(C(=O)O)[C@H](c2ccc(C)cc2)N1S(=O)(=O)c1ccc(C)cc1	0.706	0.36	0.817	1.04 (inactive)	0.74	0.415	-0.278	0.192	-0.435	0.71
CCOC(=O)C1=C[C@@H](CC)N(S(=O)(=O)c2ccc(C)cc2)[C@H]1c1ccccc1	0.689	-0.1	0.521	0.803 (inactive)	0.769	1.01	0.586	0.59	0.43	0.538
CC1=C2[C@@H](CCc3ccccc3)OB(O)C[C@@H]2n2c(=O)n(-c3ccccc3)c(=O)n2C1	0.897	-0.0992	-0.339	0.72 (inactive)	0.355	0.255	0.249	0.894	0.565	0.421
CN1C(=O)C2C(C1=O)C1C=C(CCCO)C2C(c2cccs2)N1C (stereo not given)	1.78	-0.722	-0.681	-0.0035 (inactive)	0.248	-0.76	-0.106	-0.473	-0.559	0.561
[N-]=[N+]=NCc1ccccc1C[C@@]1(C(=O)N2CCOCC2)N=C(c2ccc(OCCCO)cc2)O[C@@H]1c1ccccc1CN=[N+]=[N-]	1.63	1.22	1.37	-0.429 (inactive)	1.46	0.965	0.422	0.656	-0.0757	0.811
CCCN1C(=O)[C@]2(COC(c3ccc(OCCCO)cc3)=N2)Cc2ccccc21	1.08	1.09	1.1	0.409 (inactive)	0.736	1	-0.542	0.378	0.0779	0.854
COCCOC(=O)N1C(=O)[C@@]2(c3cc(C#CC4(O)CCCCCC4)ccc31)[C@H](C(=O)N1CCCCCCC1)[C@H]1C(=O)O[C@H](c3ccccc3)[C@H](c3ccccc3)N1[C@@H]2c1ccccc1OCCO	1.6	1.56	1.44	0.0811 (inactive)	0.933	1.32	0.75	1.46	1.18	1.63
CCC(CC)C(O)C1C=CC2C(=O)N(c3ccccc3)C(=O)C2N1Nc1ccc(C#N)cc1 (stereo not given)	0.82	1.29	0.705	1.22 (inactive)	0.783	1.27	0.231	0.78	-0.197	0.794
COc1cc(C(O)C2C=CC3C(=O)N(c4ccccc4)C(=O)C3N2Nc2ccc(C#N)cc2)cc(OC)c1OC (stereo not given)	1.4	1.45	1.34	1.22 (inactive)	1.17	1.33	-0.209	1.25	-0.536	0.0506
COCCOC(=O)N1C(=O)[C@@]2(c3cc(C#CCCO)ccc31)[C@H](C(=O)NC[C@H](O)c1ccccc1)[C@H]1C(=O)O[C@H](c3ccccc3)[C@H](c3ccccc3)N1[C@@H]2c1ccc(O)cc1	0.0479	-0.194	0.146	-0.267 (inactive)	0.518	-0.417	-0.243	0.599	0.165	-0.0769
O=C1OCCC/C=C\[C@H]2OC34C=CCN(Cn5nnc6ccccc65)C(=O)[C@H]3N(CCCCCO)C(=O)[C@@H]4C12 (stereo not given in full)	0.957	-0.118	0.584	-0.586 (inactive)	-1.08	-1.7	-0.97	-0.751	-1.45	0.702
O=C1OCCC=C[C@H]2OC34C=CCN(Cc5ccccc5)C(=O)[C@H]3N(CCCO)C(=O)[C@@H]4C12 (stereo not given in full)	0.53	-0.33	-0.182	-1.74 (inactive)	-0.745	-1.44	-0.873	-0.512	-0.179	0.399
